Molecules are shown by their SMILES. In all, about 310,000 compounds went through this assay and about 14,000 (4.5%) showed an effect of 50% or more. The effect is printed as a negative number. Many of the other results were omitted from the sample, so strong results are more common in it than they were.
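Also: peak tail current of the secondary pulse compared with the same well before compound.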

Chain of human ether-à-go-go-related gene (hERG) potassium channel (Q12809 whole entry, looked up): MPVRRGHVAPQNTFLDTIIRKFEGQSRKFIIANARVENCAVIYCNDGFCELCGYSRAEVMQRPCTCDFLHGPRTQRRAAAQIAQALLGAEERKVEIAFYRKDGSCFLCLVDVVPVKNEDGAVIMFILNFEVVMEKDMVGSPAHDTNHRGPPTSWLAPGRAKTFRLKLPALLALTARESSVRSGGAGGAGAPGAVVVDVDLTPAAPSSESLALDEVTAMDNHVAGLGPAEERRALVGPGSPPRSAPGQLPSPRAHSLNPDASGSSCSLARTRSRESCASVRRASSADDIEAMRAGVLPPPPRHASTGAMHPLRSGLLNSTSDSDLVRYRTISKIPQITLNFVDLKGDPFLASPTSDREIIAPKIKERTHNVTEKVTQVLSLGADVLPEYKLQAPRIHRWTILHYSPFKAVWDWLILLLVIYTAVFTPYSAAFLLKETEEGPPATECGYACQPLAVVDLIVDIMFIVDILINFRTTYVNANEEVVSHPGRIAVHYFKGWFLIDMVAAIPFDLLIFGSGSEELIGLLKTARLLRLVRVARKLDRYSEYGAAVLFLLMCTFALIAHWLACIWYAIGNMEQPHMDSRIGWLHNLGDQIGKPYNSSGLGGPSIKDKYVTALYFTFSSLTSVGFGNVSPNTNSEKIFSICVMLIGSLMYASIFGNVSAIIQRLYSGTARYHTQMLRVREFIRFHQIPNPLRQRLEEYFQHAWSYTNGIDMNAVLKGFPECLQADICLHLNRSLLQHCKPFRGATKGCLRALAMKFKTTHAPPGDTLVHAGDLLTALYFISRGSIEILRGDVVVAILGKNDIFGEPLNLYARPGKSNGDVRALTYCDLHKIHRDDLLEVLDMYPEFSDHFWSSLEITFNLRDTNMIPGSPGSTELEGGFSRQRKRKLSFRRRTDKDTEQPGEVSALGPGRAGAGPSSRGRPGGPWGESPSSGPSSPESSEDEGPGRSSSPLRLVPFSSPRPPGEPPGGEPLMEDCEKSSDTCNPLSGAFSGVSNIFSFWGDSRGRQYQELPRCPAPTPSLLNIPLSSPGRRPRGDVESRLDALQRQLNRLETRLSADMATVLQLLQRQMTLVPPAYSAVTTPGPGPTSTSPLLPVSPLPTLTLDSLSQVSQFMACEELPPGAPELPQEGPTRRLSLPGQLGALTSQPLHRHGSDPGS

This test concerns the target human ether-à-go-go-related gene (hERG) potassium channel (human, UniProt Q12809). The experiment in a line: primary screen, population patch clamp on CHO cells stably expressing hERG; higher = less effect of the substance.
In the case of `COc1ccccc1NC(=O)c1ccc2nc(C)c(C)nc2c1`, the “hERG current change (%, negative = inhibition) at 10uM” value worked out at -16.1%. The figure for `Cc1cc(NCc2ccco2)nc(N2CCC(C(=O)NC3CCCCC3)CC2)n1` is -71.1%; for `N#CCc1c(C#N)c(N)nc(N2CCN(c3ccc(F)cc3)CC2)c1C#N` it is -63.9%; for `CC(CNC(=O)C(C)C)NC(=O)C(C)C` (stereo not shown) it is 7.92%. The figure for `OCC1(Cc2ccccc2)CCCN(Cc2cnn(-c3ccccc3)c2)C1` (stereo not shown) is -59.4%; for `Cc1ccc(C(=O)NCCCN2CCOCC2)o1` it is 30.3%; for `COc1ccc(-c2cc(C)no2)cc1S(=O)(=O)N(C)c1ccc(C)cc1` it is -29.6%. In the case of `CC1CC(C)CN(CCOc2ccccc2-c2ccccc2)C1.O=C(O)C(=O)O` (stereo not shown) it was -68.5%; in that of `CC(C)C(=O)NNC(=O)CSc1ncnc2c1cnn2-c1ccccc1Cl`, 9.5%. In the case of `CC(=O)c1ccc(N2C(=NC(=O)C3CCCO3)SC3CS(=O)(=O)CC32)cc1` (stereo not shown), the “hERG current change (%, negative = inhibition) at 10uM” value is recorded as -39.7%. Turning to `N#CCCn1ncn(-c2ccccc2)c1=S`, the “hERG current change (%, negative = inhibition) at 10uM” value stood at 1.22%.

As to `NC(=O)c1ccccc1N=Cc1cccnc1`, the “hERG current change (%, negative = inhibition) at 10uM” value is -21%. With `CC1C(=O)CC(c2ccc([N+](=O)[O-])cc2)NC1c1ccc([N+](=O)[O-])cc1.Cl` (stereo not shown), the “hERG current change (%, negative = inhibition) at 10uM” value is reported as -69.7%. Regarding `Cc1cc(Cl)ccc1OCc1cn2cccnc2n1`, the “hERG current change (%, negative = inhibition) at 10uM” value is -17.5%.

With `Oc1ccccc1N=N/C(=N/Nc1ccccc1O)c1ccccc1`, the “hERG current change (%, negative = inhibition) at 10uM” value is 8.83%. The figure for `C/C(=N\NC(=O)CNc1cccc2ccccc12)c1ccc(Br)s1` is 6.57%; for `COc1ccc(F)cc1C(=O)C1CCCN(Cc2cccn2-c2cccnc2)C1` (stereo not shown) it is -47%.

Consider `Cc1cc(C)n(-c2ccc(F)cc2CN2CCN(Cc3ccccc3)C(CCO)C2)n1` (stereo not shown), for which the “hERG current change (%, negative = inhibition) at 10uM” value was -37.2%. For `O=C(Nc1ccc(Br)cc1)C1CCN(C(=O)c2ccco2)CC1`, the “hERG current change (%, negative = inhibition) at 10uM” value is given as -14%. In the case of `CCOc1ccc2c(c1)-c1c(ssc1=S)C(C)(C)N2` it was 4.44%; in that of `Cc1cc(C)c(S(=O)(=O)N(CC(=O)NCc2cccnc2)C2CCCCC2)c(C)c1`, -37.4%. Regarding `COC(=O)CNC(=O)CNC(=O)c1nn(-c2ccc(OC)c(OC)c2)c(=O)c2ccccc12`, the “hERG current change (%, negative = inhibition) at 10uM” value is recorded as 18.1%. In the case of `CN(C)c1cc(-c2ccc(Br)cc2)oc(=O)c1Cl` it was 15.5%; in that of `CC(C)(C)n1nnnc1C(c1cccnc1)N1CCN(C2CCCCC2)CC1` (stereo not shown), -2.19%.

Turning to `CCOC(=O)C1=C(c2ccccc2)OC(N)=C(C#N)C1c1cccs1` (stereo not shown), the “hERG current change (%, negative = inhibition) at 10uM” value is listed as 3.11%. In the case of `O=C(Cn1c(=O)n2ncnc2c2c3c(sc21)CCCC3)c1ccccc1` it was -20.1%. The figure for `O=C(O)c1cc(S(=O)(=O)N2CCCCC2)sc1Cl` is 17%; for `CC1CCc2c(nc3sc4c(c3c2N)CCCC4)C1` (stereo not shown) it is -11.5%; for `O=C(Nc1cc(S(=O)(=O)N2CCOCC2)ccc1Oc1ccc(F)cc1)C1=COCCO1` it is -69.8%. The figure for `CCOc1ccccc1N1CCN(C(=O)c2ccncc2)CC1` is -8.78%. On to `CCN1CCN(C(=O)Nc2cc(Cl)ccc2OC)CC1`, for which the “hERG current change (%, negative = inhibition) at 10uM” value is listed as 2.98%. In the case of `CCOC(=O)Cc1csc(NC(=O)c2ccc(S(=O)(=O)N3CCCCC3)cc2)n1` it was -42.2%. The figure for `CCO.Cn1c2c(c(=O)n(C)c1=O)C1(C(=O)Nc3ccccc31)C(C#N)=C(N)O2` (stereo not shown) is 8.3%. In the case of `CCC(=O)NC1CC2CCCC(C1)N2Cc1ccc(C)cc1` (stereo not shown) it was -37.4%; in that of `Cn1c(CC(=O)Nc2ccccc2Cl)nnc1SCC(=O)NC1=NCCS1`, 14.7%. For `CN(C)CCNC(=O)/C(=C/c1ccc(-c2ccc(Cl)cc2)o1)NC(=O)c1ccccc1`, the “hERG current change (%, negative = inhibition) at 10uM” value is -80.9%. The figure for `CCN(Cc1nc2cc(Cl)ccc2c(=O)[nH]1)C(=O)c1cccc(NC(=O)c2cccs2)c1` is -24.7%; for `Cc1oc(-c2cccc(Cl)c2)nc1CN1CCC(C(=O)N2CCN(c3ccccn3)CC2)CC1` it is -68.5%.

Turning to `Cc1ccc(CCNC(=O)CNC(=S)N(Cc2ccccc2)Cc2cccnc2)cc1`, the “hERG current change (%, negative = inhibition) at 10uM” value was -55%. In the case of `Cc1cccnc1NC(=O)c1ccc(Cl)c(S(=O)(=O)N2CCCCCC2)c1` it was -65.5%; in that of `O=C(c1ccc(NC2=NC3CS(=O)(=O)CC3S2)cc1)N1CCN(c2ccc(F)cc2)CC1` (stereo not shown), 6.4%. `Cc1nc2cc(NCc3ccc(Cl)cc3)ccc2n1C`: the “hERG current change (%, negative = inhibition) at 10uM” value is -70.6%. The figure for `CCn1c(=O)c(C(=O)NCc2cccnc2)c(O)c2ccccc21` is -56.4%; for `CCO[C@@H]1OC(C(=O)Nc2ccccc2)=C[C@H](C)[C@H]1CCCO` it is 1.08%. Consider `C#CCOC(=O)C[N+](C)(C)C/C=C/c1ccccc1.[Cl-]`, for which the “hERG current change (%, negative = inhibition) at 10uM” value was determined as 10.4%.

`CCOC(=O)[C@H]1[C@H]2COc3cc(OC)ccc3[C@@H]2N2C(=O)CN(Cc3ccc(OC)cc3)C(=O)[C@@]12C`: the “hERG current change (%, negative = inhibition) at 10uM” value is listed as -1.96%.

The values are drawn from paper PMC4336329 (PLoS ONE, 2015).
